Source: PubChem BioAssay (National Center for Advancing Translational Sciences (NCATS))
PINK1 expr mod: PINK1 expression modulation. actives 0.2% (n = 410,000). Potency, µM (top dose mostly 76.6 µM), without a hit: at the top dose activation (PINK1 increase), hits mostly activators. PINK1 immunofluorescence, high-content cytometry, 24 h; active = well fitted activation curve with a large enough effect; inconclusive = small, poorly fitted or top-dose-only effect; cell line not stated here; note: % of control where 0% means no effect; nearly all actives have a fitted effect of over 65% in size
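A stable cell line was treated with compounds at 5 concentrations for 24 hours, with CCCP as control. PINK1 levels and mitochondrial localization were measured by immunofluorescence with mitochondrial, cell and nuclear markers after fixation, read by laser-scanning cytometry.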
MCF10A rerep: DNA re-replication induction in MCF 10a cells; MCF 10A DNA re-replication, Hoechst nuclear intensity, 48 h; Potency, µM (series often up to 46.1 µM), for inactives: at the highest dose activity, positive = re-replication, hits mostly activators; actives 2.9% (n = 350,000); AID 624296; note: % of control where 0% means no effect; nearly all actives have a fitted effect of over 50% in size
SW480 rerep: DNA re-replication induction in SW480 cells | SW480 DNA re-replication, Hoechst DNA content imaging, 48 h | Potency, µM (highest dose often 46.1 µM), for the others: top-dose re-replication activation, most hits filed as activators | actives 1.8% (n = 340,000) | AID 624297; note: % of control where 0% means no effect; nearly all actives have a fitted effect of over 55% in size
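First, 250 cells per well were seeded. Next, compound or vehicle (23 nL) was pinned in, plates sat 48 hr at 37 C. Finally Hoechst was added for 40 min before fluorescence scanning.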
KB-3-1 cytotox: KB-3-1 parental cell cytotoxicity; KB-3-1 viability, CellTiter-Glo ATP luminescence, 72 h; Potency, µM (doses to about 46.1 µM), most hits filed as cytotoxic; actives 1.4% (n = 400,000); AID 1347075; note: % is set by controls: 0 for no effect and ±100 for the full control effect; nearly all actives have a fitted effect of over 60% in size
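Cytotoxicity in the drug-sensitive parental line KB-3-1 was scored as loss of CellTiter-Glo luminescence following 72 h incubation with compound. Values come from curve fitting of normalized concentration-response data.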
KB-V1 MDR tox: KB-V1 MDR subline cytotoxicity | KB-V1 MDR cells viability, CellTiter-Glo, 72 h | Potency, µM (highest dose often 46.1 µM), most hits filed as cytotoxic | actives 3.4% (n = 400,000); note: % is set by controls: 0 for no effect and ±100 for the full control effect; nearly all actives have a fitted effect of over 60% in size
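Cytotoxicity via CellTiter-Glo luminescence after 72 h compound exposure at 37 degrees C. Cells: drug-selected KB-V1 line, DMEM phenol-red free plus 10% FBS. Compounds tested at multiple concentrations; normalized data fitted to concentration-effect curves.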
An asterisk follows results filed as active; i = inactive; ? = inconclusive; / = no result shown; ! = a repeat was not active; [ ] = dose if it differs, or a comment. Shown are actives, neighbours in structure and some others; about 6.7% of the full set was active somewhere. Unless noted, calls come from the whole dose curve; as a rule, active = well fitted curve in the direction sought with a large enough effect; inconclusive = small, poorly fitted or top-dose-only effect, or another doubt; inactive = no such curve, though single readings can be large; an effect the other way counts as inactive or inconclusive. Potency is the fitted concentration of half-maximal effect.

SMILES | PINK1 expr mod | MCF10A rerep | SW480 rerep | KB-3-1 cytotox | KB-V1 MDR tox
CCc1ccc2n(-c3ccc(OC)cc3)c([S-])c(C(=O)Nc3cc(C)cc(C)c3)[n+]2c1 | 7.5% | ? | 23.9% | i | i
CCOc1ccc(N(CC(=O)Nc2ccccc2OC)S(=O)(=O)c2ccccc2)cc1 | 7.6% | ? | 2.31µM* | 4.61µM* | 1.03µM*
Cc1cc(C)cc(CN2CCOc3ccc(CN4CCC(O)(c5cccnc5)CC4)cc3C2)c1 | -0.7% | / | / | / | /
CC(Sc1nnc(C(C)Oc2ccc(F)cc2)o1)C(=O)NCc1ccc2c(c1)OCO2 (configuration not stated) | 4.2% | / | / | i | i
COc1cccc(/C=N/Nc2ccc([N+](=O)[O-])cn2)c1O | -2.1% | ? | 1.16µM* | 5.17µM* | i
CC(C)CN(C(=O)c1cccc(S(=O)(=O)N2CCN(Cc3ccccc3)CC2)c1)C1CCS(=O)(=O)C1 (configuration not stated) | -0.9% | 5.7% | 19.0% | i | i
Cc1ccc(C)c(/C=C/C(=O)c2ccccc(=O)c2O)c1 | 7.1% | 18.4µM* | -650.7% | 11.6µM* | 8.2µM*
Cc1cc(C(=O)NCCc2ccc(Cl)cc2)no1 | 0.0% | 6.51µM* | -25.4% | i | i
CC(=O)NC(CC(=O)OCC(=O)N1CCN(S(=O)(=O)c2ccc(C)cc2C)CC1)c1ccccc1 (configuration not stated) | 1.4% | 2.6% | -0.4% | i | i
O=C(NCc1ccco1)C1CCN(C(=O)c2cc3sccc3n2Cc2ccc(F)cc2)CC1 | -4.1%[38.3 µM] | 25.1% | -0.4% | i | ?
C=CCn1c(SCC(=O)Nc2cc(C)nn2-c2ccccc2)nnc1C1CCCCC1 | 70.3%[38.3 µM] | 0.4% | -2.5% | i | 5.8µM*
CCOCCCNC(=O)c1c(N)n(-c2ccc3c(c2)OCO3)c2nc3ccccc3nc12 | 4.1% | 23.1µM* | 9.2µM* | i | i
COc1cc(C2C3=C(COC3=O)Oc3cc4c(cc32)OCO4)cc(OC)c1O (configuration not stated) | -1.0% | ? | ? | ? | ?
Cc1cccc(N2CCN(C(=O)CCCn3c(=S)[nH]c4cc5c(cc4c3=O)OCO5)CC2)c1C | 2.3% | 14.6% | 8.8% | i | 3.66µM*
Cn1c(C(=O)N2CCN(c3cccc(C(F)(F)F)c3)CC2)cc2sccc21 | 6.6%[38.3 µM] | ? | 23.1µM* | i | i
c1ccc(OCCN2CCN(C(c3ccccc3)c3ccccc3)CC2)cc1 | ? | ? | 0.651µM* | i | i
Cc1ccccc1OCc1n(CC(=O)OC2CC(C)CCC2C(C)C)c2ccccc2[n+]1C (configuration not stated) | -2.9% | 1.84µM*! | ? | ? | i
O=[S@]1Oc2ccccc2-c2ccccc21 | -1.7% | 14.8% | 7.9% | i | i
COc1ccccc1N1CCN(CCCCCCOc2ccc(F)cc2)CC1 | ? | ? | ? | ? | 3.66µM*
O=C(NCC1CCN(C(=O)c2c(F)c(F)c(F)c(F)c2F)CC1)c1c(F)c(F)c(F)c(F)c1F | 2.1% | 9.8% | 6.5% | ? | i
Cc1nc2ncnn2c(C)c1CCC(=O)N1CCc2ccccc21 | -1.2% | -0.7% | -12.4% | i | ?
COC(=O)N1CCC2(CCCN(Cc3ccc(C#N)cc3)C2)CC1 | -0.3% | / | / | / | /
CCOC(=O)CSc1c(-c2ccc(Cl)cc2)[nH]c2ccccc12 | ? | ? | 21.7% | i | i
O=C(Nc1cccc(-c2nnc(-c3ccccc3)o2)c1)C1CC1 | 0.5% | -4.0% | 0.3% | i | 10.3µM*
COC(=O)c1ccc(NC(=O)c2cc3cc(C)ccc3n2C)cc1 | 1.5% | / | / | i | i
COc1ccc(-c2oc3cc(O)c(OC)c(O)c3c(=O)c2OC)cc1 | 0.2% | 5.17µM* | ? | ? | ?
O=c1n(-c2ccccc2)c(=O)n2n1CCC2 | -0.6% | -14.2% | -1.8% | i | i
